These results are taken from ChEMBL document CHEMBL3988442, “University of Dundee, Small-Polar-MMV Screening Library” (2021).

For some assays here: Results with a measured potency or affinity are listed apart.

Holding throughout (design): scale not given: direction of the effect not stated beside the values
Assay [1] has as its target Protein translocase subunit SecA (Escherichia coli (strain K12)) (UniProt P10408). The experiment in a line: Assay to Identify E. coli SecA ATPase Inhibitors. In kind it is functional. The settings on record: 30 µM.
For assay [2], the target named is T1, Ubiquitin-activating enzyme e1, putative (Leishmania donovani (strain BPK282A1)) (UniProt E9BSI1).
T1 sequence (whole entry): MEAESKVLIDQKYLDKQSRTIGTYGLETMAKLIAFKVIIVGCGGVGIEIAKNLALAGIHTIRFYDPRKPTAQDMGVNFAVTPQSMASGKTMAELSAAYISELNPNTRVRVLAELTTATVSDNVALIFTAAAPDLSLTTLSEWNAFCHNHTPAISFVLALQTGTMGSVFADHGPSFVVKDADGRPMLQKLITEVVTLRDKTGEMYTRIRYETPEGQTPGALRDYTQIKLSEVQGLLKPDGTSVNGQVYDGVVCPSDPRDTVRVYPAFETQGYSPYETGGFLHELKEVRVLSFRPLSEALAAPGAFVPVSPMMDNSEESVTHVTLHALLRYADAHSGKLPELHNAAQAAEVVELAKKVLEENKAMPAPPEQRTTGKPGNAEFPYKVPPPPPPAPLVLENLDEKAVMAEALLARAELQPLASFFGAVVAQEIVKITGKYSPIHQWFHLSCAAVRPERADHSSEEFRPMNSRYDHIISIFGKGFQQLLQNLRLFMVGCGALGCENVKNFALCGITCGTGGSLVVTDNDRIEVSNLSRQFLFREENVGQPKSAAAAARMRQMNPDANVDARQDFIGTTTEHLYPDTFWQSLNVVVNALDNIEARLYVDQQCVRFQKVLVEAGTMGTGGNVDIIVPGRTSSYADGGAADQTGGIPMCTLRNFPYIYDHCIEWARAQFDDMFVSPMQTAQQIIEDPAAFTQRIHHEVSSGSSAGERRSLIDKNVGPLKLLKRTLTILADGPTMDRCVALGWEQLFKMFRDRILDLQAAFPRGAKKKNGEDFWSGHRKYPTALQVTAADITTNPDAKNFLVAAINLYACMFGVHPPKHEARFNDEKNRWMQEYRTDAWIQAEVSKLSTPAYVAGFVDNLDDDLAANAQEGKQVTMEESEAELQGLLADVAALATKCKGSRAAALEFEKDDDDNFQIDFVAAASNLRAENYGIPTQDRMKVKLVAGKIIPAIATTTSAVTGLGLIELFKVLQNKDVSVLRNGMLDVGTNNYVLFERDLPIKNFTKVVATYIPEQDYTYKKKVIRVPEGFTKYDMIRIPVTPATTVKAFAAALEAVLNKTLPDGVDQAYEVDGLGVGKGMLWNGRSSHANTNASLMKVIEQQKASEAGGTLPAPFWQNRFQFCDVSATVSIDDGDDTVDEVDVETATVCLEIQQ
Description: Leishmania donovani Ubiquitin Activating Enzyme (LdE1). In kind it is functional. Particulars: 30 µM.

Assay [3] has as its target AMP-activated protein kinase, AMPK (Homo sapiens) (UniProt P54646+O43741+P54619+Q9UGJ0+Q9Y478+Q13131+Q9UGI9). The experiment in a line: AMP-dependent Kinase enzyme assay. An in vitro enzyme assay that detects ADP turnover that is directly proportional to AMPK activity. This uses naive AMPK that is activated during the assay with MK-8722. In kind it is functional. Particulars: 30 µM.

For assay [4], the target named is Sialic acid-binding Ig-like lectin 9 (Homo sapiens) (UniProt Q9Y336). The experiment in a line: Hs-Siglec9 ALPHAscreen SOP 20170721. Particulars: 10 µM. For orientation: Alpha assays give light when donor and acceptor beads are brought close together.
The subject of assay [5] is Trypanosoma cruzi. The experiment in a line: Trypanosoma cruzi phosphomannomutase and mannose-1-phosphate guanylyltransferase assay. In kind it is functional. Particulars: 10 µM.
Assay [6] deals with T2, Arginase-2, mitochondrial (Homo sapiens) (UniProt P78540).
T2 sequence (whole entry): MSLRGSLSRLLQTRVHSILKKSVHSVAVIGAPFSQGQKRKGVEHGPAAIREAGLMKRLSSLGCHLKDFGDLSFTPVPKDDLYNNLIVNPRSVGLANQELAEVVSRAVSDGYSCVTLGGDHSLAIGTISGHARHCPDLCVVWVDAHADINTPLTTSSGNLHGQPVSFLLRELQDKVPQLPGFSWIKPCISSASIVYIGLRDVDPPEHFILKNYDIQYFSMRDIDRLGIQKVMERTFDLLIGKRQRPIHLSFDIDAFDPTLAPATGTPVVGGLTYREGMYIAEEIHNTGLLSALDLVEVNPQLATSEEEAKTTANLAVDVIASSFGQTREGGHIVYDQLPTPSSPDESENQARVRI
Description: in vitro enzyme assay to detect the production of urea directly proportional to the activity of Arginase II. Note: in the data most compounds retested in dose-response had high values. In kind it is functional. Particulars: 33.3 µM.

Assay [7] addresses T3, Proteasome subunit beta (Trypanosoma cruzi) (UniProt O96673).
T3 sequence (whole entry): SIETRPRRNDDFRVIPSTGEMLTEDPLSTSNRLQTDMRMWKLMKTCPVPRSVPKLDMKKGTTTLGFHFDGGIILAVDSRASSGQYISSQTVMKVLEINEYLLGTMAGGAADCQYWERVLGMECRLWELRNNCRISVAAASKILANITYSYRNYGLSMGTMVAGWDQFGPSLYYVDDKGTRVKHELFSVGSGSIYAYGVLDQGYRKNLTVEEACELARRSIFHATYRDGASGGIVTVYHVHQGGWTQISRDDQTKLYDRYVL
The experiment in a line: Trypanosoma cruzi proteasome chymotrypsin-like activity (TcProtChymo) assay. Note: in the data most compounds retested in dose-response had high values. In kind it is functional. The settings on record: 9.37 µM.

Assay [8] is filed under the species Homo sapiens. The experiment in a line: To identify inhibition of the IFN signalling (Jak-Stat) pathway via expression of an eGFP reporter gene under the control of an IFN-stimulated response element (ISRE) containing MxA promoter. In kind it is functional. Particulars: 30 µM. (A reporter such as luciferase makes a cellular process visible.)
The target in assay [9] is T4, Tyrosyl-tRNA synthetase, putative (Trypanosoma cruzi (strain CL Brener)) (UniProt Q4DSP6).
T4 sequence (whole entry): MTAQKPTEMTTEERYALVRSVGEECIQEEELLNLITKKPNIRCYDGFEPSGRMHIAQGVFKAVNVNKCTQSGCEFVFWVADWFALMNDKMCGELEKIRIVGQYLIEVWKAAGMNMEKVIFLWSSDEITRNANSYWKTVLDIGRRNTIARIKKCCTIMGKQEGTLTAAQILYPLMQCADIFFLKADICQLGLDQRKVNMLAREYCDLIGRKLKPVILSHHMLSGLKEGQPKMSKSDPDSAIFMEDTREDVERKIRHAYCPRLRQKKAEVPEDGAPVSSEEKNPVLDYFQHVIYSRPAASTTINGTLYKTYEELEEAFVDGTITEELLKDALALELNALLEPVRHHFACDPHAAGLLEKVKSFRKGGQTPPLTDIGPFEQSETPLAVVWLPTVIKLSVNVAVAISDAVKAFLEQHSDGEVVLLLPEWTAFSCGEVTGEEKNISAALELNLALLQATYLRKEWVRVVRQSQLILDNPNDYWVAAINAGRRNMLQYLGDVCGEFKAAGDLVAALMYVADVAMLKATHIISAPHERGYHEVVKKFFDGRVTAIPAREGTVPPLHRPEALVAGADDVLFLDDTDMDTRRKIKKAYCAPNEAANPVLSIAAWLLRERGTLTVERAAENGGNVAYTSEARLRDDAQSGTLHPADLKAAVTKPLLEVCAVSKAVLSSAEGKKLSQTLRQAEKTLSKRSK
Description: Trypanosoma cruzi tyrosyl tRNA synthetase (TcYRS) _High Tyrosine SOP. Note: in the data most compounds retested in dose-response had high values. In kind it is functional. Particulars: 30 µM.

Assay [10] concerns the target T4, Tyrosyl-tRNA synthetase, putative (Trypanosoma cruzi (strain CL Brener)). The experiment in a line: Trypanosoma cruzi tyrosyl tRNA synthetase (TcYRS) SOP. Particulars: 30 µM. In kind it is functional.
Assay [11] addresses Chromo domain-containing protein 1 (Saccharomyces cerevisiae (strain ATCC 204508 / S288c) (Baker's yeast)) (UniProt P32657). The experiment in a line: ScCHD-1 Enzyme Inhibition Assay. Note: in the data most compounds retested in dose-response had high values. In kind it is functional. The settings on record: 30 µM.

Sequence of Chromo domain-containing protein 1 (Saccharomyces cerevisiae (strain ATCC 204508 / S288c) (Baker's yeast)) (P32657 whole entry, the tested form may be a part): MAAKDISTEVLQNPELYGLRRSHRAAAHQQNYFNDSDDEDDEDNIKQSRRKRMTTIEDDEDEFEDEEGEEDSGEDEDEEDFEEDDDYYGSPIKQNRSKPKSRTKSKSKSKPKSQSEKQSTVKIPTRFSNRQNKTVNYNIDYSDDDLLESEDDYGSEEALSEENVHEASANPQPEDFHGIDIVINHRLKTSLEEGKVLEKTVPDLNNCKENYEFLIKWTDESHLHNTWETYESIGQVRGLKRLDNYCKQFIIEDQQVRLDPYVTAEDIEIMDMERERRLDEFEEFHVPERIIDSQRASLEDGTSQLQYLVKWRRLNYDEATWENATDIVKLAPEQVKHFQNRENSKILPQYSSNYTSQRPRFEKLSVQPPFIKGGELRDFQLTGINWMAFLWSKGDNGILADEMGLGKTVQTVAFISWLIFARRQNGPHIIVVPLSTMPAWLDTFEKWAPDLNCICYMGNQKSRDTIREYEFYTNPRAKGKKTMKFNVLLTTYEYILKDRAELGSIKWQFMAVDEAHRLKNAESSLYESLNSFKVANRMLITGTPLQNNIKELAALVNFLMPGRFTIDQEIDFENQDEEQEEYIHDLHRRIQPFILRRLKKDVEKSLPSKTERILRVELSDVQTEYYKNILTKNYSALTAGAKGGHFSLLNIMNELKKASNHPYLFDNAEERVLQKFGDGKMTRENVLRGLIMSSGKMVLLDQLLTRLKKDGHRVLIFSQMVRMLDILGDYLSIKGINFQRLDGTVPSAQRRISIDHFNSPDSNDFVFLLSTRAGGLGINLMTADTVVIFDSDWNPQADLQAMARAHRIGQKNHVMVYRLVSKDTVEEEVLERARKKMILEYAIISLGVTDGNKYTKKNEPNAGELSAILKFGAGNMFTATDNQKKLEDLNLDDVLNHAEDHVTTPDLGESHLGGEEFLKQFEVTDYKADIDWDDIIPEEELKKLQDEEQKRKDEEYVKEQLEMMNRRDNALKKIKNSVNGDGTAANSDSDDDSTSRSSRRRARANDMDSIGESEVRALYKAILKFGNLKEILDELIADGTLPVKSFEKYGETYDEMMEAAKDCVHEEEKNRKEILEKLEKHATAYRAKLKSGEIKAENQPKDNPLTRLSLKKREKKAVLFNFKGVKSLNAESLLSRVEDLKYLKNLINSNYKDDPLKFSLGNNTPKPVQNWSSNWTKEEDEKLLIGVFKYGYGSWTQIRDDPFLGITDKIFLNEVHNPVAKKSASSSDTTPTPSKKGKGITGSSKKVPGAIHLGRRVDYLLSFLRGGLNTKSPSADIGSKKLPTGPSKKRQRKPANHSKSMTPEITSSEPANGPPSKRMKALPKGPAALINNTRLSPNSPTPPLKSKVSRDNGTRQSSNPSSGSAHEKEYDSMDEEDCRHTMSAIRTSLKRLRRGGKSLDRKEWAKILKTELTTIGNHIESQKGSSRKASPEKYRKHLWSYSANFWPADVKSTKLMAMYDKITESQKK
Sequence of Protein translocase subunit SecA (Escherichia coli (strain K12)) (P10408 whole entry): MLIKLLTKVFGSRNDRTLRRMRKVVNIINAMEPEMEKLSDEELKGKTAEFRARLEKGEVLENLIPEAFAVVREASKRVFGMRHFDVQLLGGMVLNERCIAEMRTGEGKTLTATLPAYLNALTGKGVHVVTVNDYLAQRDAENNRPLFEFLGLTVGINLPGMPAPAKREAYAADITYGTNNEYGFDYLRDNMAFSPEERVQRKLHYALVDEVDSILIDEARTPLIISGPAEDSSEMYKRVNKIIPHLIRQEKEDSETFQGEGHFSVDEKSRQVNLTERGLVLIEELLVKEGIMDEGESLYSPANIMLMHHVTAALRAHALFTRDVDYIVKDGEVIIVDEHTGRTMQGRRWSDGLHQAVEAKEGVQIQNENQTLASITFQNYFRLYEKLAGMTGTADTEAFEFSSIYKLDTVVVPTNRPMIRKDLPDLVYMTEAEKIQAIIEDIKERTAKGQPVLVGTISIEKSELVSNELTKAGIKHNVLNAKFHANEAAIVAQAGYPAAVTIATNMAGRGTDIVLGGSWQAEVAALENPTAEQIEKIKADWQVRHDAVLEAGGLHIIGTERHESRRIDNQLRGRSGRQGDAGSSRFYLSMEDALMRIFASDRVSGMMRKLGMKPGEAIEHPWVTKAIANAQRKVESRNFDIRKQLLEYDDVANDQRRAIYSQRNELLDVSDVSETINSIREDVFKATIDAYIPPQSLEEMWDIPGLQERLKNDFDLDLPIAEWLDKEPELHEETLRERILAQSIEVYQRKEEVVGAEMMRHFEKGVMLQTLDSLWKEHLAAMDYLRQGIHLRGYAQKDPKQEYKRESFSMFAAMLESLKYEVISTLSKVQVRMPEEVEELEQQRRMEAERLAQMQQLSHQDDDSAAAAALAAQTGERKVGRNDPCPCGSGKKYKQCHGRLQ
Sequence of Sialic acid-binding Ig-like lectin 9 (Homo sapiens) (Q9Y336 whole entry): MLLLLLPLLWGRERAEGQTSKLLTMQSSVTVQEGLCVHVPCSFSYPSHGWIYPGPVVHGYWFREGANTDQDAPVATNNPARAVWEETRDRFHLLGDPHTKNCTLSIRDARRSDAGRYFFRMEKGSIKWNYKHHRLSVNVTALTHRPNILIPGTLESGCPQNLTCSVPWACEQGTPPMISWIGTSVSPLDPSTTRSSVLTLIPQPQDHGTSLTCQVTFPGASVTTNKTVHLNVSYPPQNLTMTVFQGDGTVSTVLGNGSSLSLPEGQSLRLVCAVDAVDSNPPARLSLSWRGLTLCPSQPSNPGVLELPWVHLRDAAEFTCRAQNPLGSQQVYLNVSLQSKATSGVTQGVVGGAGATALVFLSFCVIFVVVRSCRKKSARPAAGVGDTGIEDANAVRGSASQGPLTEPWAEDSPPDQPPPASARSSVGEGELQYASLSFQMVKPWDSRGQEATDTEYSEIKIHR

As for `CCNC(=O)N1CCN(Cc2nc3ccccc3[nH]2)[C@@H]2CS(=O)(=O)C[C@@H]21`, the Percent Effect is -3.35% in [1]; 5.41% in [2]; -2.19% in [3]; -3.56% in assay [4]; -4.2% in assay [5]; 2.23% in [6]. Moreover, the Percent Effect in assay [7] was 15.2%; in assay [8], 1.54%; in [9], 4.3%; in assay [10] it was 11.1%; in assay [11], -3.76%.
On to `O=C(CN1CC(n2cccn2)C1)NCCCc1ccccc1`, for which the Percent Effect in [1] is 0.869%; in assay [2], -13.5%; in assay [3], 10.2%; in [4] it was 12.8%; in assay [5] it was 6.41%; in assay [6] it was 1.29%. The Percent Effect in assay [7] was -0.179%; in assay [8], -9.65%; in assay [9], 1.98%; in [10], 11%; in assay [11], 1.45%.
On to `Cc1noc(C)c1CN1CCc2nn(C(C)C)c(=O)cc2C1`, for which the Percent Effect in [1] is -9.42%; in assay [2], 13.2%; in [3] it was -66%; in assay [4] it was 20.3%; in [5], 9.8%; in assay [6], 5.04%. In addition, the Percent Effect is 12.9% in [7]; -9.45% in [8]; 5.42% in [9]; 16.1% in assay [10]; -9.78% in [11].
As to `CCN(CC)C(=O)c1nnn(Cc2ccccc2)c1OC`, the Percent Effect in assay [1] is -6.72%; in assay [2], -1.33%; in assay [3] it was 3.11%; in assay [4] it was 2.1%; in assay [5], -4.52%; in assay [6] it was -4.05%. Moreover, the Percent Effect is 8.32% in [7]; -11.4% in assay [8]; 6.35% in [9]; 5.13% in assay [10]; -1.8% in [11].
For the compound `CC(C)C(C(=O)N1CCCN(Cc2cnn(C)c2)CC1)n1cncn1` (stereo not given), the Percent Effect in [1] was -1.34%; in assay [2] it was 0%; in assay [3], 2.52%; in assay [4], 2.77%; in [5] it was -5.8%; in [6], 2.76%. Further, the Percent Effect in assay [7] was 7.82%; in [8], -12.4%; in assay [9], 1.07%; in assay [10], -1.24%; in [11], 2.06%.
With `O=C1CC(c2cccc(O)c2)c2c(c(C(=O)O)cn2-c2ccccc2)N1` (stereo not given), the Percent Effect is -3.46% in [1]; 1.33% in [2]; -385% in [3]; 1.46% in assay [4]; -3.34% in assay [5]; -5.81% in [6]. In addition, the Percent Effect is 14.6% in assay [7]; 7.35% in [8]; 0% in assay [9]; -5.13% in [10]; -11.7% in [11].
As to `CC(C)CN1C[C@H]2CCN(Cc3cccnc3)CC[C@H]2S1(=O)=O`, the Percent Effect was -4.38% in [1]; 8.11% in assay [2]; 2.04% in [3]; -0.964% in assay [4]; -2.05% in assay [5]; -5.41% in assay [6]. Also, the Percent Effect in assay [7] amounted to 16.2%; in assay [8], 21.9%; in assay [9], 1.08%; in [10], 5.13%; in [11] it was 1%.
`CC(C)(C)c1ncc2c(n1)CN(C(=O)c1ccc(-c3nc[nH]n3)cc1)C2`: the Percent Effect in assay [1] was -4.17%; in assay [2], 19.2%; in [3], -3.06%; in assay [4], 7.66%; in [5], 4.37%; in assay [6], 1.2%. The Percent Effect in assay [7] was 6.76%; in assay [8] it was -4.4%; in [9], 7.29%; in [10], 21%; in [11] it was -8.9%.
Turning to `CC(C)n1cc(C(=O)N2Cc3ccccc3OC3(CCOCC3)C2)cn1`, the Percent Effect in assay [1] was -4.16%; in [2] it was 9.46%; in assay [3] it was 5.88%; in assay [4] it was -5.24%; in assay [5] it was -8.1%; in assay [6], -9.05%. In addition, the Percent Effect in assay [7] is 14.5%; in [8], 28.1%; in assay [9], -3.23%; in [10] it was -1.3%; in assay [11], -13.3%.
As for `Cc1[nH]ncc1CCCNC(=O)Nc1ccc(C#N)cc1`, the Percent Effect in assay [1] was -1.53%; in assay [2], 5.41%; in assay [3] it was 8.53%; in assay [4], 1.92%; in assay [5], 3.28%; in [6] it was 2.38%. Also, the Percent Effect in [7] was 7.41%; in assay [8], 15.2%; in assay [9], 7.94%; in assay [10], 9.76%; in [11], -1.92%.
